From PubChem BioAssay (NCATS) come the findings set out here.

SMILES strings stand for the structures. Inconclusive results are not listed. Active and inactive are the calls of the source. Calls follow the shape of the dose curve; as a rule, active = well fitted inhibition curve with a large enough effect; inconclusive = small, poorly fitted or top-dose-only effect; inactive = flat fitted curve, though single readings scatter.

Test in all cases: qHTS profiling for inhibitors of Plasmodium falciparum proliferation (AID 504749); also: nearly all actives have a fitted effect of over 60% in size
Holding throughout (details): P. falciparum in erythrocytes, SYBR Green DNA, 72 h; series mostly up to 28.7 µM
Background: In qHTS, concentration-response curves come from the screen itself.

One assay relates to CP194. The method, boiled down:
(§1)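 Readout was DNA-dye fluorescence from lysed cultures, ex 485/em 535 nm. Parasitized red cells had grown 72 h with compound; data scaled between 0.29 uM artemisinin and DMSO wells and corrected using vehicle-only plates.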

In the next assay the test system is CP201. Summed up:
as §1

A further assay relates to CP203. The method, boiled down:
as §1

A further assay deals with CP211. Summed up: as §1
The subject of another assay is CP215. The method, boiled down:
as §1

The next assay concerns CP217. Summed up: as §1
For the next assay, the system named is CP237. The method, boiled down:
as §1

A further assay relates to CP238. The method, boiled down:
as §1

A further assay deals with CP247. Summed up: as §1
In the next assay the test system is CP250. The method, boiled down:
as §1

The subject of a further assay is CP252. The method, boiled down:
as §1

The test system of the next assay is CP256. The method, boiled down: as §1
A further assay relates to CP260. Summed up:
as §1

For another assay, the system named is CP262. Summed up: as §1
The subject of another assay is CP265. Summed up: as §1
The subject of another assay is CP266. The method, boiled down:
as §1

Another assay concerns CP268. The method, boiled down:
as §1

The next assay relates to CP269. Summed up:
as §1

In another assay the test system is CP286. The method, boiled down:
as §1

In the next assay the test system is CP192. The method, boiled down:
as §1
Potency is read from the fitted curve at half-maximal effect.

Take `Cc1c(C(N)=O)cc([N+](=O)[O-])cc1[N+](=O)[O-]`: the Potency result in the assay with CP194, in the assay on CP201, with CP203, in the assay with CP211, in the assay with CP215 and with CP217 was “inactive” throughout. For the same compound, the Potency entry in the assay on CP237, with CP238, in the assay on CP247, with CP250, in the assay with CP252 and in the assay with CP256 was “inactive” each time. The Potency entry with CP260, with CP262, with CP265, with CP266, with CP268 and in the assay on CP269 was “inactive” each time. Also, the Potency entry in the assay on CP286 was “inactive”.
Consider `CCCCCCCCCCOCC(O)CN` (configuration not stated), for which the Potency entry in the assay on CP201, in the assay on CP215, in the assay with CP238, in the assay with CP247, with CP250 and in the assay with CP260 was “inactive” in each case. In addition, the Potency entry in the assay on CP262, in the assay on CP266 and in the assay with CP269 was “inactive” in each case.
On to `C[C@@H]1CN(CCCn2c3ccccc3c3ccccc32)C[C@H](C)N1`, for which the Potency result in the assay with CP192 and in the assay with CP266 was “inactive” throughout. Besides, the Potency with CP237 was 11.2 µM (active); in the assay on CP247 it was 4.47 µM (active); in the assay with CP260, 11.2 µM (active); in the assay with CP265 it was 7.94 µM (active); in the assay on CP286, 12.6 µM (active).
Take `CC(C)=CCC1C(=O)N(c2ccccc2)N(c2ccccc2)C1=O`: the Potency result in the assay on CP201, in the assay on CP238, in the assay with CP247, with CP265, in the assay on CP266 and in the assay on CP268 was “inactive” throughout. In addition, the Potency was 13.5 µM (active) with CP215 and 11.2 µM (active) in the assay with CP237.
`CCN(CC)CCOc1ccc(C(O)(Cc2ccc(Cl)cc2)c2ccc(C)cc2)cc1` (configuration not stated): the Potency in the assay with CP215 is 13.5 µM (active); with CP237 it was 7.94 µM (active); with CP247, 10 µM (active); with CP260, 11.2 µM (active); with CP268, 19 µM (active); in the assay with CP269, 15.1 µM (active). For the same compound, the Potency with CP286 is 10 µM (active).
As for `Cc1cc(N)c2cc(NC(=O)Nc3ccc4nc(C)cc(N)c4c3)ccc2n1`, the Potency in the assay with CP192 was 3.79 µM (active); in the assay with CP203, 5.36 µM (active); in the assay with CP211 it was 3.79 µM (active); with CP217 it was 8.91 µM (active); with CP237, 5.01 µM (active); with CP238 it was 12.6 µM (active). The Potency was 12.6 µM (active) in the assay on CP247; 11.2 µM (active) in the assay on CP250; 1.78 µM (active) with CP256; 5.62 µM (active) with CP260; 4.78 µM (active) with CP262; 7.08 µM (active) in the assay on CP265. The Potency is 2.39 µM (active) with CP269 and 4.47 µM (active) in the assay on CP286. For the same compound, the Potency result with CP252 is “inactive”.
Regarding `CN(C)CC/C=C1\c2ccccc2Sc2ccc(Cl)cc21`, the Potency result in the assay with CP192, with CP201, in the assay on CP250, with CP262, in the assay with CP266 and in the assay with CP268 was “inactive” in each case. The Potency with CP260 is 8.91 µM (active); with CP286 it was 11.2 µM (active).
As to `NC(=O)C(=O)N/N=C/c1ccc([N+](=O)[O-])o1`, the Potency entry with CP217, in the assay with CP237, with CP238, in the assay with CP247, with CP250 and in the assay with CP252 was “inactive” in each case. For the same compound, the Potency result in the assay on CP256, in the assay on CP260, with CP262, in the assay on CP265 and in the assay on CP286 was “inactive” each time.
As to `CCCCc1nc(Cl)c(CO)n1Cc1ccc(-c2ccccc2-c2nn[nH]n2)cc1`, the Potency was 6.75 µM (active) with CP211, 12.6 µM (active) with CP217 and 10 µM (active) in the assay on CP252. In addition, the Potency result in the assay with CP237, with CP262 and in the assay with CP268 was “inactive” throughout.
Turning to `Oc1c(I)cc(Cl)c2cccnc12`, the Potency entry in the assay on CP194, in the assay on CP201, in the assay on CP203, with CP211, with CP237 and in the assay on CP266 was “inactive” in each case. Moreover, the Potency result with CP268, in the assay on CP269 and in the assay on CP286 was “inactive” throughout. Moreover, the Potency in the assay with CP217 was 8.91 µM (active); in the assay with CP238, 11.2 µM (active); in the assay on CP247 it was 12.6 µM (active); in the assay on CP250, 5.01 µM (active); with CP252 it was 11.2 µM (active); in the assay on CP256, 2.51 µM (active).
For `CO/N=C1\CN(c2nc3c(cc2F)c(=O)c(C(=O)O)cn3C2CC2)CC1CN` (configuration not stated), the Potency with CP260 was 7.94 µM (active); in the assay with CP268 it was 12 µM (active); in the assay on CP269 it was 5.36 µM (active); in the assay on CP286 it was 7.94 µM (active). For the same compound, the Potency entry in the assay on CP262 is “inactive”.
As for `CC(C)(C)CC(C)(C)c1ccc(O)c(Cc2ccc(Cl)cc2Cl)c1`, the Potency with CP192 is 3.79 µM (active); in the assay with CP203, 1.69 µM (active); in the assay on CP211, 1.51 µM (active); in the assay on CP215, 1.69 µM (active); in the assay with CP217 it was 2.82 µM (active); in the assay on CP237, 2.51 µM (active). For the same compound, the Potency is 1.41 µM (active) in the assay with CP238; 3.16 µM (active) in the assay on CP247; 3.16 µM (active) with CP250; 1 µM (active) in the assay with CP252; 3.55 µM (active) in the assay with CP256; 2 µM (active) with CP260. Moreover, the Potency is 3.16 µM (active) with CP265; 4.78 µM (active) in the assay with CP266; 0.757 µM (active) with CP268; 1.51 µM (active) in the assay on CP269; 2.51 µM (active) with CP286.
Regarding `CN(C)C(=S)SC(=S)N(C)C`, the Potency with CP192 was 7.57 µM (active); with CP237, 10 µM (active); in the assay on CP250 it was 11.2 µM (active); with CP256 it was 10 µM (active); with CP260 it was 10 µM (active); with CP269, 10.7 µM (active). The Potency with CP286 is 11.2 µM (active). In addition, the Potency entry in the assay on CP262 and in the assay with CP266 was “inactive” each time.
As to `OC(CCN1CCCCC1)(c1ccccc1)c1ccccc1`, the Potency entry in the assay with CP201, in the assay on CP211, with CP250 and with CP266 was “inactive” each time. Also, the Potency is 16.9 µM (active) in the assay with CP203, 4.47 µM (active) with CP237, 8.91 µM (active) with CP265 and 11.2 µM (active) with CP286.
For the compound `c1ccc(CNCCNCc2ccccc2)cc1`, the Potency result with CP192, with CP201, in the assay with CP250 and in the assay on CP262 was “inactive” in each case. Besides, in the assay with CP237, the Potency is 3.16 µM (active).
For `Oc1ccc(O)cc1`, the Potency result in the assay with CP201 and with CP268 was “inactive” each time. In addition, the Potency in the assay on CP203 is 15.1 µM (active).
